Experimental data published in ChEMBL document CHEMBL3988442, “University of Dundee, Small-Polar-MMV Screening Library” (2021).
For some of these results: Measured potencies and affinities stand elsewhere.

Experiments:
Design in all cases: scale not given: direction of the effect not stated beside the values
[1] = target: Protein translocase subunit SecA (Escherichia coli (strain K12)) (UniProt P10408); assay: Assay to Identify E. coli SecA ATPase Inhibitors; type: functional; details: 30 µM
[2] = target: T1, Ubiquitin-activating enzyme e1, putative (Leishmania donovani (strain BPK282A1)) (UniProt E9BSI1); assay: Leishmania donovani Ubiquitin Activating Enzyme (LdE1); type: functional; details: 30 µM
T1 sequence (whole entry): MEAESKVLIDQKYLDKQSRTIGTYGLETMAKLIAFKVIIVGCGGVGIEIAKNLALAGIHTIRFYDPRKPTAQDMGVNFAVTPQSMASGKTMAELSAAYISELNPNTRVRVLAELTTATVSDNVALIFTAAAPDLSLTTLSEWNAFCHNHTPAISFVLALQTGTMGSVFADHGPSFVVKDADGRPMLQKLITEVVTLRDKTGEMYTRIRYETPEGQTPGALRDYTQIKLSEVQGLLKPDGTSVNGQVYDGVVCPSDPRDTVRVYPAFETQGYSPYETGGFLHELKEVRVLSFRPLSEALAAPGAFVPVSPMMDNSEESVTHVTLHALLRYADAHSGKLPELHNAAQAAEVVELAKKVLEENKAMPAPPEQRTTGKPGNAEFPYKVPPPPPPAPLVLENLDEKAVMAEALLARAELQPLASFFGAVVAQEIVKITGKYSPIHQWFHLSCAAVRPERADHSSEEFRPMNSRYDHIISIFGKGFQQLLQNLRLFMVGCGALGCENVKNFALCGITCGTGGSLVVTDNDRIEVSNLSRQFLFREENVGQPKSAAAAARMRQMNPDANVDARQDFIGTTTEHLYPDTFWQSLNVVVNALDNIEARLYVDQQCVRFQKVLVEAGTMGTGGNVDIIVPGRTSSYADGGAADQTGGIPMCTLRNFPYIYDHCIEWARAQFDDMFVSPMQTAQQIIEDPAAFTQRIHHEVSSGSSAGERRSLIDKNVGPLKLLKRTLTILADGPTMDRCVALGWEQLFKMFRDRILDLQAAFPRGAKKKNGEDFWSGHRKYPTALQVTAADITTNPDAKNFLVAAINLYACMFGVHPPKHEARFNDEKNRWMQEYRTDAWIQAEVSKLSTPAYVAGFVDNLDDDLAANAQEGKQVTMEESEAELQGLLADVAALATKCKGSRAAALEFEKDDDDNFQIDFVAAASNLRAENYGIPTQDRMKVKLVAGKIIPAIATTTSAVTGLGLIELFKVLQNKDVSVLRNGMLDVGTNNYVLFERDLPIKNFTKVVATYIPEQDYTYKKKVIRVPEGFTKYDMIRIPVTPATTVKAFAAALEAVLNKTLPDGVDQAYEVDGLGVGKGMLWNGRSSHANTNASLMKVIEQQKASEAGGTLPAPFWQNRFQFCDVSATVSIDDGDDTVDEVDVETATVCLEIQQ

[3] = target: AMP-activated protein kinase, AMPK (Homo sapiens) (UniProt P54646+O43741+P54619+Q9UGJ0+Q9Y478+Q13131+Q9UGI9); assay: AMP-dependent Kinase enzyme assay. An in vitro enzyme assay that detects ADP turnover that is directly proportional to AMPK activity. This uses naive AMPK that is activated during the assay with MK-8722; type: functional; details: 30 µM
[4] = target: Sialic acid-binding Ig-like lectin 9 (Homo sapiens) (UniProt Q9Y336); assay: Hs-Siglec9 ALPHAscreen SOP 20170721; details: 10 µM
[5] = system: Trypanosoma cruzi; assay: Trypanosoma cruzi phosphomannomutase and mannose-1-phosphate guanylyltransferase assay; type: functional; details: 10 µM
[6] = target: T2, Arginase-2, mitochondrial (Homo sapiens) (UniProt P78540); assay: in vitro enzyme assay to detect the production of urea directly proportional to the activity of Arginase II; type: functional; details: 33.3 µM; further: in the data most compounds retested in dose-response had high values
T2 sequence (whole entry): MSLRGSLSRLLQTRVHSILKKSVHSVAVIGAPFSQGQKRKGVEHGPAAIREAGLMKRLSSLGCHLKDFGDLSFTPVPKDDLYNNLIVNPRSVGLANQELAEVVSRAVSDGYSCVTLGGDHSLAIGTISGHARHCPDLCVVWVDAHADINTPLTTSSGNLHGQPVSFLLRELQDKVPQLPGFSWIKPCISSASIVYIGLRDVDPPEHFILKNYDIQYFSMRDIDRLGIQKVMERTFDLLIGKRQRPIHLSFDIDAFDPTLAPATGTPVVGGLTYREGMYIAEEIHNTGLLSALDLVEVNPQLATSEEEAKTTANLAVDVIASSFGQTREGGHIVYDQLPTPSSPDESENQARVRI

[7] = target: T3, Proteasome subunit beta (Trypanosoma cruzi) (UniProt O96673); assay: Trypanosoma cruzi proteasome chymotrypsin-like activity (TcProtChymo) assay.; further: in the data most compounds retested in dose-response had high values; type: functional; details: 9.37 µM
T3 sequence (whole entry): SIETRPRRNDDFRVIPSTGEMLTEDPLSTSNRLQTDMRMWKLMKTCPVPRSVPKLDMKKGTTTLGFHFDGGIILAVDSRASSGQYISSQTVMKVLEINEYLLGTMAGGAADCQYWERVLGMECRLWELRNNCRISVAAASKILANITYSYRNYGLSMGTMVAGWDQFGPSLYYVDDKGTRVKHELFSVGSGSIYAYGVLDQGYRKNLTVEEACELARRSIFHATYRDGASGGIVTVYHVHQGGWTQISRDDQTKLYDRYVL

[8] = species: Homo sapiens; assay: To identify inhibition of the IFN signalling (Jak-Stat) pathway via expression of an eGFP reporter gene under the control of an IFN-stimulated response element (ISRE) containing MxA promoter.; type: functional; details: 30 µM
[9] = target: T4, Tyrosyl-tRNA synthetase, putative (Trypanosoma cruzi (strain CL Brener)) (UniProt Q4DSP6); assay: Trypanosoma cruzi tyrosyl tRNA synthetase (TcYRS) _High Tyrosine SOP; type: functional; details: 30 µM; further: in the data most compounds retested in dose-response had high values
T4 sequence (whole entry): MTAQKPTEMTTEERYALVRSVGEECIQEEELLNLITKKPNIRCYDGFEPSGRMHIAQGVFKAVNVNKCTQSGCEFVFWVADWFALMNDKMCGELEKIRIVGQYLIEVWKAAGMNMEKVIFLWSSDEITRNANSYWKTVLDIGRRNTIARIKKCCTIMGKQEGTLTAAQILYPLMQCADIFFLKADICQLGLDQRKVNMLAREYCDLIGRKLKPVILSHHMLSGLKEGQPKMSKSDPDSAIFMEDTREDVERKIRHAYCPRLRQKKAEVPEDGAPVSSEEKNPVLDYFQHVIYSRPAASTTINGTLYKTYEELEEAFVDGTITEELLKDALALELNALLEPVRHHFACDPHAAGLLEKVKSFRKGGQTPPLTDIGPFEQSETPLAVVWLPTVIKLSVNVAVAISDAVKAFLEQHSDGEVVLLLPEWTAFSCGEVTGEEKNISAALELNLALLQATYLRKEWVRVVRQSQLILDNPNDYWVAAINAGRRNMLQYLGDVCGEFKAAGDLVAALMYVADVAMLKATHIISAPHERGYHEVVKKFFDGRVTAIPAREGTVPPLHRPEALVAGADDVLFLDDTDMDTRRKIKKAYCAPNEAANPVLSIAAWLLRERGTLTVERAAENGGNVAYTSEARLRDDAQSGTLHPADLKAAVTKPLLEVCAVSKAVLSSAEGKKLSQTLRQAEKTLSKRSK

[10] = target: T4, Tyrosyl-tRNA synthetase, putative (Trypanosoma cruzi (strain CL Brener)); assay: Trypanosoma cruzi tyrosyl tRNA synthetase (TcYRS) SOP; type: functional; details: 30 µM
[11] = target: Chromo domain-containing protein 1 (Saccharomyces cerevisiae (strain ATCC 204508 / S288c) (Baker's yeast)) (UniProt P32657); assay: ScCHD-1 Enzyme Inhibition Assay; type: functional; details: 30 µM; further: in the data most compounds retested in dose-response had high values
Chain of Chromo domain-containing protein 1 (Saccharomyces cerevisiae (strain ATCC 204508 / S288c) (Baker's yeast)) (P32657 whole entry, the tested form may be a part): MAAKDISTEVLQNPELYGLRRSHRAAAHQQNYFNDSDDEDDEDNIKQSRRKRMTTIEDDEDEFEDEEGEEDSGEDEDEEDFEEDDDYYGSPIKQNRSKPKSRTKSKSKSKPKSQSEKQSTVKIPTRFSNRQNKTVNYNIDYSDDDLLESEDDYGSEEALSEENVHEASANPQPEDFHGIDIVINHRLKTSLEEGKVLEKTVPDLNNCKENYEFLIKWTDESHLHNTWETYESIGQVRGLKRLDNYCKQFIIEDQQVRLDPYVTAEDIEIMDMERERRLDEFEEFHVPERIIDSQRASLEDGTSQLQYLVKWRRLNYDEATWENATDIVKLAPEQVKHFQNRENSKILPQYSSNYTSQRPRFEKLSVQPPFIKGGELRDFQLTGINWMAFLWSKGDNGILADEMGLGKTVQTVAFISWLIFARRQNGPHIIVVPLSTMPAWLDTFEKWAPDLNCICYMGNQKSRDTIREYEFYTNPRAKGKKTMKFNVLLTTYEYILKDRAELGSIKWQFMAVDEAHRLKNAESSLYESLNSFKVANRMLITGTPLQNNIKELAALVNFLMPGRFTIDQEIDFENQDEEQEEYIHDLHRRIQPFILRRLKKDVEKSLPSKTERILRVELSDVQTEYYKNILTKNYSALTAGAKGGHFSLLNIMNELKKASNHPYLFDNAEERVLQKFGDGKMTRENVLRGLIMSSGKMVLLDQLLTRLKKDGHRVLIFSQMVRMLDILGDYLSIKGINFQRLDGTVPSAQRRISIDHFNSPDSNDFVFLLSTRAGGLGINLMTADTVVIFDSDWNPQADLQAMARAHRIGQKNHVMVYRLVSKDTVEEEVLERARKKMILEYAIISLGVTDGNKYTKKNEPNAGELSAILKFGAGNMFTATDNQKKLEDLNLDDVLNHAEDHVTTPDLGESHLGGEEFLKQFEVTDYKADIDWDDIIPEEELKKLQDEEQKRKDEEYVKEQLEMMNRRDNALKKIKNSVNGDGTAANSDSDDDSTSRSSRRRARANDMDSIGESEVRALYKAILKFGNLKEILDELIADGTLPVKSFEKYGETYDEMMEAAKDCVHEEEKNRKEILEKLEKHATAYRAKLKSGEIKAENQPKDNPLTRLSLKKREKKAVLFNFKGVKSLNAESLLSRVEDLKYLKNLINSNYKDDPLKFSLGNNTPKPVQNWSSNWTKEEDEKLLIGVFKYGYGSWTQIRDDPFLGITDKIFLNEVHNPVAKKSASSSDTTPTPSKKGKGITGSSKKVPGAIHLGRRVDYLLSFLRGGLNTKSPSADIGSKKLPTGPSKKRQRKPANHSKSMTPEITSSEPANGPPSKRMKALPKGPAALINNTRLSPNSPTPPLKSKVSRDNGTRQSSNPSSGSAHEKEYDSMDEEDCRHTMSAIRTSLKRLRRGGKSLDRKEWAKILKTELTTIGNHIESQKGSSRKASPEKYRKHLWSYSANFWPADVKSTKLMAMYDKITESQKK

Chain of Sialic acid-binding Ig-like lectin 9 (Homo sapiens) (Q9Y336 whole entry): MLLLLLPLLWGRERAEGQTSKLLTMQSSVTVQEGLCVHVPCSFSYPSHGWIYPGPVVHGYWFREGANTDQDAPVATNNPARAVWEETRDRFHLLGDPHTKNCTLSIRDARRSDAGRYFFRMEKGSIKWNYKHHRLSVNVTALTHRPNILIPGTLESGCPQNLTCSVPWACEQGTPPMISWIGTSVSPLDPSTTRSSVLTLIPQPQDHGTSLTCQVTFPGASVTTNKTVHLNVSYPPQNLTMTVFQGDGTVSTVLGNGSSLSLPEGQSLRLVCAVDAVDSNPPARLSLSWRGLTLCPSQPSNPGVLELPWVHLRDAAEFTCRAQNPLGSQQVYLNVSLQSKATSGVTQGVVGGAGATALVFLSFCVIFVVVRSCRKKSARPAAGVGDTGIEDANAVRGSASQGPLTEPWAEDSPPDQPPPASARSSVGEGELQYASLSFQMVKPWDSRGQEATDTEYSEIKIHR
Chain of Protein translocase subunit SecA (Escherichia coli (strain K12)) (P10408 whole entry): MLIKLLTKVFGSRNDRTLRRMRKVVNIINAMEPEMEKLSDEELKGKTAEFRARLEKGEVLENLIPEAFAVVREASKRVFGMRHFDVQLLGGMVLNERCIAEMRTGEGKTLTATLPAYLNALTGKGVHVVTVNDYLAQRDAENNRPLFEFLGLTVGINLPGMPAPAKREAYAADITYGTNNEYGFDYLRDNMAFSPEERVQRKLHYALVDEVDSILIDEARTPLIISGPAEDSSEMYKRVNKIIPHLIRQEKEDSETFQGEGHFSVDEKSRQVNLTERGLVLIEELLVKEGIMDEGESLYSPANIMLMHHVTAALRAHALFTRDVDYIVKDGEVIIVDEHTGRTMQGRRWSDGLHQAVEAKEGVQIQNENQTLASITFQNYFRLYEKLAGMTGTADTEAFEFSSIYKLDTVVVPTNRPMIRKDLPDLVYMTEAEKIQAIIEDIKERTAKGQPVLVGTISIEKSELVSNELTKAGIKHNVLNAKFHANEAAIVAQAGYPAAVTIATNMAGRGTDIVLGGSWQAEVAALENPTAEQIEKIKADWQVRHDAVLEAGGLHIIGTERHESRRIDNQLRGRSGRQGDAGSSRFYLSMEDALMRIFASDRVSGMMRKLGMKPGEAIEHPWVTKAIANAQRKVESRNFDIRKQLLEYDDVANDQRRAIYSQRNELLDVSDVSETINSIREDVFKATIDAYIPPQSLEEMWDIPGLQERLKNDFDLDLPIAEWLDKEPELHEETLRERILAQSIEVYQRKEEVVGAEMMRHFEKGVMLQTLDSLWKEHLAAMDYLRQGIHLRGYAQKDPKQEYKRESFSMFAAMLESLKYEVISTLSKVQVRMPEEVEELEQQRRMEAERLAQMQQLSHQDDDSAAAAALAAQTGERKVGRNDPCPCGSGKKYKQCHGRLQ

SMILES | Percent Effect [1] | Percent Effect [2] | Percent Effect [3] | Percent Effect [4] | Percent Effect [5] | Percent Effect [6] | Percent Effect [7] | Percent Effect [8] | Percent Effect [9] | Percent Effect [10] | Percent Effect [11]
O=C(Cc1c[nH]c2ccccc12)N1CCN(C(=O)c2ccoc2)CC1 | -2.06% | 13.2% | 1.95% | -3.58% | 0.487% | 14.2% | 12.9% | 21.1% | 7.45% | 18.2% | -2.68%
O=C(c1ccco1)N1CCOCC2(C1)CN(c1ccccc1)C(=O)CO2 (stereo unspecified) | -3.5% | 2.67% | 5.75% | 17.4% | -3.86% | -27.8% | -1.54% | 5.08% | 2.08% | -2.5% | -5.45%
COc1ccc(OCCCN2CCOC(Cn3cccn3)C2)cc1 (stereo unspecified) | -8.28% | 3.8% | 9.54% | 3.31% | -1.74% | 1.94% | 2.74% | 28.6% | 1.04% | 2.53% | -3.35%
COc1cc(C)nc(N2CCN(C(=O)c3ccc[nH]3)CC2)n1 | -5.18% | 10.8% | -2.76% | 14.9% | 3.68% | -5.21% | 4.14% | 17.1% | 1.48% | 6.17% | -10.1%
O=C(NCc1cccnc1)C1=NOC2(CCN(S(=O)(=O)C3CC3)C2)C1 (stereo unspecified) | -5.43% | 13.3% | -3.17% | -2.3% | 4.25% | -41.4% | 5.81% | -3.44% | -3.12% | 2.5% | -6.85%
Cc1cc(N(C)C)nc(C2(C)CCCN2C(=O)c2cnccn2)n1 (stereo unspecified) | -2.86% | 8% | 5.28% | -5.27% | 7.48% | 2.1% | 11.4% | -1.62% | 1.06% | 8.97% | -2.81%
CC(C)(C)n1cc(C(=O)N2CCN(Cc3ccccc3F)CC2)cn1 | -2.41% | 13.2% | -1.01% | 8.67% | 4.89% | 0.383% | 22.4% | 10.5% | 6.37% | 21.9% | -11.6%
CC(C)Cc1noc(CN2CCCC(Cn3cncn3)C2)n1 (stereo unspecified) | -4.29% | 16.2% | -4.96% | 16.6% | 3.25% | 2.03% | 7% | 13.5% | 11.9% | 28.1% | -7.85%
Cc1cnn(CCCNC(=O)N2CCCCC(N3CCCC3)C2)c1 (stereo unspecified) | -2.45% | 15.8% | 0.679% | 7.49% | 3.19% | 4.21% | 15.5% | 8.88% | 8.33% | 19.5% | -2.25%
O=C(Cn1nc2c(cc1=O)CSCC2)NC(Cc1ccccc1)C(=O)O (stereo unspecified) | -6.43% | 20% | -8.36% | 1.5% | 7.47% | 89.3% | 15% | 7.8% | -2.12% | 15.4% | -19%
Cc1csc(C2CCCN(C(=O)c3ccc(=O)n(C)n3)C2)n1 (stereo unspecified) | -1.5% | 0% | -1.05% | -7.99% | -4.2% | 2.23% | 1.97% | -5.09% | -1.07% | -1.24% | -2.21%
